According to PubChem BioAssay (EPA / NIEHS):
Records with an inconclusive call do not appear. Active and inactive are the calls of the source. How the source made its calls, unless noted: active means hit-call score of the fitted dose curve at least 0.9, where 1 is the maximum; inactive means score below 0.9.

Experiments:
[1] = read-out: E-selectin (Homo sapiens) (UniProt P16581); test: BSK_3C_Eselectin: BioMAP Diversity Plus: 3C Assay for Eselectin Biomarker Activity (AID 2283015); conditions: primary human endothelial cells (HUVEC); actives raise or lower the signal
In short: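 HUVEC, 3C stimulation; compound exposure 24 h; E-selectin by ELISA; gain- or loss-of-signal fitted bidirectionally vs DMSO baseline.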

[2] = read-out: Monocyte Chemoattractant Protein-1 (MCP1), CCL2 (gene 6347); test: BSK_3C_MCP1: BioMAP Diversity Plus: 3C Assay for Monocyte Chemoattractant Protein-1 (MCP1) Biomarker Activity (AID 2283017); conditions: primary human endothelial cells (HUVEC); actives raise or lower the signal
In short: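 HUVEC, 3C system; 24 h chemical exposure; MCP-1 by ELISA; bidirectional curve fit vs DMSO baseline.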

[3] = read-out: Monocyte Chemoattractant Protein-1 (MCP1), CCL2 (gene 6347); test: BSK_4H_MCP1: BioMAP Diversity Plus: 4H Assay for Monocyte Chemoattractant Protein-1 (MCP1) Biomarker Activity (AID 2283018); conditions: primary human endothelial cells (HUVEC); actives raise or lower the signal
In short: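 Primary human umbilical vein endothelium is exposed to chemical for 24 h before MCP-1 is assayed by ELISA. Concentration-response fitted bidirectionally relative to DMSO.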

[4] = read-out: Human Leukocyte Antigen - DR isotype (HLADR), HLA-DRA (gene 3122); test: BSK_3C_HLADR: BioMAP Diversity Plus: 3C Assay for Human Leukocyte Antigen - DR isotype (HLADR) Biomarker Activity (AID 2283019); conditions: primary human endothelial cells (HUVEC); actives raise or lower the signal
In short: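 HUVEC, 3C stimulation, 24 h post-dose; HLA-DR by ELISA; bidirectional curve fit vs DMSO baseline; gain or loss of signal scored.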

[5] = read-out: Interleukin-8 (IL8), CXCL8 (gene 3576); test: BSK_3C_IL8: BioMAP Diversity Plus: 3C Assay for Interleukin-8 (IL8) Biomarker Activity (AID 2283020); conditions: primary human endothelial cells (HUVEC); actives raise or lower the signal
In short: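 Using DMSO-treated wells as the baseline, bidirectional curve fitting was applied to ELISA-measured IL-8 from human umbilical vein endothelial cultures sampled 24 h after compound addition.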

[6] = read-out: Monokine induced gamma interferon (MIG), CXCL9 (gene 4283); test: BSK_3C_MIG: BioMAP Diversity Plus: 3C Assay for Monokine induced gamma interferon (MIG) Biomarker Activity (AID 2283021); conditions: primary human endothelial cells (HUVEC); actives raise or lower the signal;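 on AC50: MIG protein level measured by immunoassay in the treated endothelial cultures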
In short: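 ELISA-measured MIG in dosed HUVEC 3C cultures at 24 h, analysed by bidirectional fitting with DMSO defining baseline activity.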

[7] = BSK_3C_SRB: Viability Assessment in the BioMAP Diversity Plus: 3C Assay (AID 2283023); conditions: primary human endothelial cells (HUVEC);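 further: fitted both ways against DMSO so a hit may be signal rise or drop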
In short: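 HUVEC, 24 h post-dose; 10% TCA fix, 0.1% SRB stain, A560 nm. Bidirectional curve fit vs DMSO negative control.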

[8] = read-out: Matrix Metallopeptidase 1 (MMP1), MMP1 (gene 4312); test: BSK_BE3C_MMP1: BioMAP Diversity Plus: BE3C Assay for Matrix Metallopeptidase 1 (MMP1) Biomarker Activity (AID 2283024); conditions: primary human bronchial epithelial cells; actives raise or lower the signal
In short: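 In this multiplexed primary-cell system, human bronchial epithelium received chemicals for 24 h before an ELISA for MMP1. Values reflect bidirectional fits normalised to the DMSO baseline.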

[9] = BSK_3C_Vis: BioMAP Diversity Plus: 3C Assay for Morphology Visualization (AID 2283025); conditions: primary human endothelial cells (HUVEC);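 further: fitted both ways so gain or loss versus DMSO counts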;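 on AC50: light microscopy image of cell morphology used as background control; cells imaged 24 h after dosing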
In short: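 Light-microscopy morphology readout, 24 h exposure, human primary umbilical vein endothelium; analysed relative to DMSO with bidirectional fitting.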

[10] = read-out: Pselectin, SELP (gene 6403); test: BSK_4H_Pselectin: BioMAP Diversity Plus: 4H Assay for Pselectin Biomarker Activity (AID 2283026); conditions: primary human endothelial cells (HUVEC); actives raise or lower the signal
In short: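 Bidirectional fits against DMSO gave the endpoint. Cells: primary human umbilical vein endothelium, chemical-treated for 24 h before ELISA detection of P-selectin.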

[11] = BSK_4H_SRB: Viability Assessment in the BioMAP Diversity Plus: 4H Assay (AID 2283027); conditions: primary human endothelial cells (HUVEC);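 further: cells exposed to compound for 24 h before staining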;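 on AC50: curves fitted both ways versus DMSO so AC50 may be loss or gain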
In short: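 Cytotoxicity read-out in primary human endothelial cells: after 24 h compound exposure, cells were TCA-fixed (10%), stained with 0.1% SRB and absorbance taken at 560 nm. Values fitted in both directions relative to DMSO.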

[12] = BSK_BE3C_SRB: Viability Assessment in the BioMAP Diversity Plus: BE3C Assay (AID 2283028); conditions: primary human bronchial epithelial cells
In short: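 Primary human bronchial epithelium; chemical dosing, 24 h; 10% TCA fix, 0.1% SRB stain, A560; bidirectional fit vs DMSO baseline.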

[13] = read-out: Thrombomodulin, THBD (gene 7056); test: BSK_3C_Thrombomodulin: BioMAP Diversity Plus: 3C Assay for Thrombomodulin Biomarker Activity (AID 2283029); conditions: primary human endothelial cells (HUVEC); actives raise or lower the signal
In short: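 In a multiplexed primary-cell system, human umbilical vein endothelium received chemical and was assayed 24 h later for thrombomodulin by ELISA. Parallel cultures were SRB-stained (0.1% SRB after 10% TCA fixation, read at 560 nm) to flag cytotoxicity.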

[14] = read-out: Urokinase-type plasminogen activator receptor (uPAR), PLAUR (gene 5329); test: BSK_4H_uPAR: BioMAP Diversity Plus: 4H Assay for Urokinase-type plasminogen activator receptor (uPAR) Biomarker Activity (AID 2283030); conditions: primary human endothelial cells (HUVEC); actives raise or lower the signal
In short: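 HUVEC, 24 h post-dose; uPAR by ELISA; bidirectional fit vs DMSO baseline.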

[15] = read-out: Vascular endothelial growth factor receptor 2 (Homo sapiens) (UniProt P35968); test: BSK_4H_VEGFRII: BioMAP Diversity Plus: 4H Assay for Vascular endothelial growth factor receptor 2 (VEGFR2) Biomarker Activity (AID 2283031); conditions: primary human endothelial cells (HUVEC); actives raise or lower the signal;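 on AC50: cell-surface VEGFR2 protein level quantified by ELISA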
In short: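 HUVEC (human primary), 4H system; 24 h post-dose; VEGFRII by ELISA; bidirectional curve fit vs DMSO baseline; gain or loss of signal scored.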

[16] = read-out: Vascular cell adhesion molecule 1 (VCAM1), VCAM1 (gene 7412); test: BSK_4H_VCAM1: BioMAP Diversity Plus: 4H Assay for Vascular cell adhesion molecule 1 (VCAM1) Biomarker Activity (AID 2283033); conditions: primary human endothelial cells (HUVEC); actives raise or lower the signal
In short: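 In this human endothelial (HUVEC) system, biomarker ELISA was run 24 h after compound addition, and total protein in parallel wells was assessed by SRB at 560 nm; DMSO served as negative control.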

[17] = read-out: Interferon-gamma inducible Protein 10 (IP10), CXCL10 (gene 3627); test: BSK_BE3C_IP10: BioMAP Diversity Plus: BE3C Assay for Interferon-gamma inducible Protein 10 (IP10) Biomarker Activity (AID 2283034); conditions: primary human bronchial epithelial cells; actives raise or lower the signal
In short: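 BE3C cells (human bronchial epithelial, primary); 24 h exposure; ELISA for IP-10; DMSO-referenced bidirectional fit.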

[18] = molecular target: human Vitamin D Receptor (VDR), VDR (gene 7421) (UniProt P11473); test: ATG_VDR_TRANS: Attagene TRANS-FACTORIAL HepG2 Assay for human Vitamin D Receptor (VDR) (AID 2283022; active means hit-call score of the fitted dose curve at least 0.9, where 1 is the maximum)
In short: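 RT-PCR/capillary electrophoresis read-out of reporter mRNA induction in transiently transfected HepG2; 24 h dosing; chimeric NR-Gal4 (TRANS format); gain-of-signal fit against DMSO baseline.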

[19] = read-out: Human Leukocyte Antigen - DR isotype (HLADR), HLA-DRA (gene 3122); test: BSK_BE3C_HLADR: BioMAP Diversity Plus: BE3C Assay for Human Leukocyte Antigen - DR isotype (HLADR) Biomarker Activity (AID 2283032); conditions: primary human bronchial epithelial cells; actives raise or lower the signal
In short: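 BioMAP BE3C format: human bronchial epithelium, 24 h compound treatment, ELISA detection of HLA-DR, with bidirectional analysis relative to DMSO.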

Measured: AC50

Chain of human Vitamin D Receptor (VDR), VDR (gene 7421) (P11473 whole entry, looked up, the tested form may be a part): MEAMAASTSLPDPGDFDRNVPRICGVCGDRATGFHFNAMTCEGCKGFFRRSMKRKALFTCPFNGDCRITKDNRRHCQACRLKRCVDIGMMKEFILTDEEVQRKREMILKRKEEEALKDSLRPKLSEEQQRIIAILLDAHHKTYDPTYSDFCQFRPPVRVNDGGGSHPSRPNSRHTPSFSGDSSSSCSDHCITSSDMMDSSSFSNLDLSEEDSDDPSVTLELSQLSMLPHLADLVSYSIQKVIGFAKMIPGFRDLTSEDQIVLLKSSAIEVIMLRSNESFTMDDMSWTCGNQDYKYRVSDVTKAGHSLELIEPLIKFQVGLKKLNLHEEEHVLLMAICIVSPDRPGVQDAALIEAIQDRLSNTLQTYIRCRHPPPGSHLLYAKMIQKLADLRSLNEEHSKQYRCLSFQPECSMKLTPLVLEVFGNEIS
Chain of E-selectin (Homo sapiens) (P16581 whole entry, looked up): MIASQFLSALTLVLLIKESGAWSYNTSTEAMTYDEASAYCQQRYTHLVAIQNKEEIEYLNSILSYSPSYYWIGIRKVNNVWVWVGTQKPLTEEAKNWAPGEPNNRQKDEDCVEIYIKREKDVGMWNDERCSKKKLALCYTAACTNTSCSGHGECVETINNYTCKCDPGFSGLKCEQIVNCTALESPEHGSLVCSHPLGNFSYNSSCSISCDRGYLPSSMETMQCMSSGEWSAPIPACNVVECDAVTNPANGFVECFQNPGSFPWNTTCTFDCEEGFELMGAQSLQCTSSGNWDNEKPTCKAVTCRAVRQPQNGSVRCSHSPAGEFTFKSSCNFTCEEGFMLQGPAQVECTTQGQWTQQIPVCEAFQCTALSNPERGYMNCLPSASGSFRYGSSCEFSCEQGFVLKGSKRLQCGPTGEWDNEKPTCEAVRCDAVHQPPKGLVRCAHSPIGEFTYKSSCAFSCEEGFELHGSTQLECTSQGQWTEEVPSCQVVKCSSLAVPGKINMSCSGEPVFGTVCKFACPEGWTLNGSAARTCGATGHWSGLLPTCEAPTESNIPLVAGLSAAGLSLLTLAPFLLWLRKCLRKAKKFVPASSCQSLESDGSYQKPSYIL

CCOC(=O)COc1ccc2c(c1)CC(NCC(O)c1cccc(Cl)c1)CC2 (configuration not stated)
inactive: [8] | [12] | [13]
active: [1] 31.4 µM | [2] 33.6 µM | [3] 28.2 µM | [4] 27.6 µM | [5] 32.1 µM | [6] 28.3 µM | [7] 26.7 µM | [9] 34.2 µM | [10] 29.8 µM | [11] 28.1 µM | [14] 28.7 µM | [15] 34.5 µM | [16] 30 µM | [17] 30.3 µM

CC(C)CCCCCCCOC(=O)CCCCC(=O)OCCCCCCCC(C)C
not listed: [3] | [9] | [19]
inactive: all other assays above

CCOC(=O)CC(CC(=O)OCC)(OC(C)=O)C(=O)OCC
not listed: [3] | [11]
inactive: all other assays above

C=CCCCCCCCCC(=O)O
not listed: [3] | [9]
inactive: all other assays above

CC[C@H](C)C(=O)O[C@H]1C[C@@H](C)C=C2C=C[C@H](C)[C@H](CC[C@@H]3C[C@@H](O)CC(=O)O3)[C@H]21
inactive: [6] | [18] | [13]
active: [1] 31.6 µM | [2] 24 µM | [3] 1.98 µM | [4] 31.5 µM | [5] 25.5 µM | [7] 9.87 µM | [8] 33.8 µM | [10] 32.9 µM | [11] 19.9 µM | [14] 19.9 µM | [15] 27.3 µM | [17] 36.3 µM
